We go through 103 molecules from ChEMBL document CHEMBL1201862, “PubChem BioAssay data set” (2004).

Among all 400,000 compounds or so, about 2,100 (0.53%) were called active. About 14% were inconclusive and are not listed. The sample holds actives, similar compounds and a random draw of the others, so the mix is not that of the screen. The rule behind the calls is not given here.

Chain of Ataxin-2 (Homo sapiens) (Q99700 whole entry): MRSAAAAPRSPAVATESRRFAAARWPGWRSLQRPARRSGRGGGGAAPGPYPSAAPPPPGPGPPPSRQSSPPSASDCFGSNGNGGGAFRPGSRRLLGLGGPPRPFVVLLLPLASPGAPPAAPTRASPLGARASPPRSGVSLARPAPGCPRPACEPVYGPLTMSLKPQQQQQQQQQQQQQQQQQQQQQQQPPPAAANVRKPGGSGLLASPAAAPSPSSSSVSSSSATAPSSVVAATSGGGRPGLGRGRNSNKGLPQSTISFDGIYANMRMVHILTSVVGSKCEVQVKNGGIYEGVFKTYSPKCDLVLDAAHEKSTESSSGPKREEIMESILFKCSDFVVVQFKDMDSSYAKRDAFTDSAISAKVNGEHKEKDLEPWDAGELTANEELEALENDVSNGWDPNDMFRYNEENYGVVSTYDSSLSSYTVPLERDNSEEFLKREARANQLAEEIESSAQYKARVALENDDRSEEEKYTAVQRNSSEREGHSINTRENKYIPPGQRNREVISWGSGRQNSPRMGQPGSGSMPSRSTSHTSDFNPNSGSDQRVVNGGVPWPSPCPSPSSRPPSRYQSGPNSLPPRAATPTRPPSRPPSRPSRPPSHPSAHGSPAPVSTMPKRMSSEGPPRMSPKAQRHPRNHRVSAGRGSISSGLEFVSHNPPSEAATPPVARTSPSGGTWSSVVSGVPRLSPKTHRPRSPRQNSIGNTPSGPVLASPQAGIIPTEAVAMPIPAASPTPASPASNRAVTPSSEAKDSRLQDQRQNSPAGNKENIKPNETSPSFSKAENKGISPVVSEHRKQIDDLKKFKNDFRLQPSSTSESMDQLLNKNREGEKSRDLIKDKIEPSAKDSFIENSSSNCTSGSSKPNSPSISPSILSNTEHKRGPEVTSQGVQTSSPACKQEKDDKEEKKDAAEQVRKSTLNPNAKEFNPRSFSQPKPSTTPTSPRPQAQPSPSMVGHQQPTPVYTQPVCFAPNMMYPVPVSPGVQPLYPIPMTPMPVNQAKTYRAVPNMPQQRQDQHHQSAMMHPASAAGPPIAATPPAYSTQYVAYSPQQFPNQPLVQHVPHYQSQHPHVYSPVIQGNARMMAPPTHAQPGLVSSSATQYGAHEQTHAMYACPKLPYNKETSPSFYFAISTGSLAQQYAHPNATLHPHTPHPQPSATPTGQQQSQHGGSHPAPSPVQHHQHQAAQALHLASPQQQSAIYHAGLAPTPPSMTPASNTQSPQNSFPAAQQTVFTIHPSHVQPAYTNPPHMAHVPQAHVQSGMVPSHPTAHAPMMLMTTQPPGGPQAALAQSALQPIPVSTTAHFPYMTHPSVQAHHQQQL

The test addresses Ataxin-2 (Homo sapiens) (UniProt Q99700). The test can be described thus: qHTS for Inhibitors of ATXN expression. It is filed as functional. A general note: In qHTS, concentration-response curves come from the screen itself.
As for `COc1cccc2cc(C(=O)C3=C(O)C(=O)N(CCN4CCOCC4)C3c3ccc(Cl)cc3)oc12` (stereo not drawn), the Potency result is “inactive”.

In the case of `NC(Cc1ccccc1)c1csc(Nc2nncc3ccccc23)n1` (stereo not drawn), the Potency result is “inactive”. With `CC(C)CN(CC(C)C)C(=O)c1cc2c(=O)n3ccccc3nc2s1` the entry was “inactive”.

For `Cc1c(CCC(=O)NC2CC2)c(=O)oc2c(C)c(O)ccc12`, the Potency entry is “inactive”.

For `COc1cccc2sc3cc(NCC[C@@H]4CCCN4C)ccc3c(=O)c12`, the Potency result was “inactive”. With `COc1ccc(-n2cccc2/C=C/[N+](=O)[O-])cc1` the figure was 31.6 µM (active); with `Brc1ccc(OCc2nnnn2-c2ccccc2)cc1`, “inactive”; with `c1cncc(Nc2c3ccccc3nc3ccccc23)c1`, “inactive”. With `CC(=O)N1CCN(Cc2nc(O)c3c(-c4ccccc4)csc3n2)CC1` the entry was “inactive”; with `N=C(NOC(=O)c1ccc2ccccc2c1)c1ccccc1Cl`, 39.8 µM (active); with `Cc1ccc(S(=O)(=O)N2CCOCC2)cc1NC(=O)COC(=O)CNC(=O)c1ccc(C(C)(C)C)cc1`, “inactive”.

As to `CCCc1cc(C(=O)Nc2cc(C)on2)no1`, the Potency result is “inactive”. With `C=C1C(=O)[C@]23C[C@H]1CC[C@H]2[C@]1(C)[C@@H](O)CC[C@@](C)(C(=O)O)[C@H]1C[C@@H]3O` the figure was 12.6 µM (active); with `Cc1cc(C)c(C(=O)COC(=O)C2CCN(c3ccc(C(F)(F)F)cn3)CC2)c(C)c1`, “inactive”. With `COc1ccc(-c2nc(CSCC(=O)N3CCN(c4ccccc4F)CC3)c(C)o2)cc1` the figure was 31.6 µM (active); with `N#Cc1c(O)nc2c(c1-c1cccnc1)COc1ccccc1-2`, “inactive”. With `NC(=O)C[n+]1ccc(C=NO)cc1` the entry was “inactive”; with `CCOc1ccc(N2C(=O)/C(=C/Nc3ccnn3Cc3ccncc3)c3ccccc3C2=O)cc1`, “inactive”. For `COC(=O)c1cc(=O)nc(NN=C2c3ccccc3-c3ccccc32)s1`, the Potency is 14.1 µM (active). In the case of `C=C1C(=O)OC2CC1C(O)CC(C)=CCCC(C)=CC(O)CC2C` (stereo not drawn), the Potency is 15 µM (active).

As to `COc1ccc(C=CC(=O)c2ccc3cc(OC)c(OC)cc3c2)cc1OC`, the Potency entry was “inactive”.

With `CCOC(=O)C1(CCOc2ccccc2)CCN(Cc2ccc(C#CCCO)cc2)CC1`, the Potency result is “inactive”. With `CN1CCc2c(sc(NC(=O)c3ccc(S(=O)(=O)N4CCCCCC4)cc3)c2C(N)=O)C1` the entry was “inactive”; with `O=c1cc(CN2CCN(Cc3ccccc3)CC2)c2ccc(O)c(O)c2o1`, “inactive”; with `Cc1ccc2sc(N(CCCN(C)C)C(=O)CCS(=O)(=O)c3ccccc3)nc2c1C`, 22.4 µM (active). With `COC(=O)NCC(c1cccnc1)N1CCN(c2ccccc2)CC1` (stereo not drawn) the entry was “inactive”; with `Nc1ccc2nc(-c3ccccc3)cnc2c1`, “inactive”; with `N#Cc1c2ccc(OCC(N)=O)cc2n2ccccc12`, “inactive”.

On to `COC(=O)c1ccc(CSc2cc(C)c3cccc(C)c3n2)o1`, for which the Potency result was “inactive”. With `COc1ccc(-c2nn(-c3ccccc3)cc2/C=N/N=C(N)N)cc1OC` the figure was 39.8 µM (active). With `CCOC(=O)c1cc(-c2ccc3c(c2)OCO3)nc2onc(C)c12` the entry was “inactive”; with `CSc1nnc(NC(=O)c2nc(S(=O)(=O)Cc3ccccc3)ncc2Cl)s1`, 28.2 µM (active); with `CC(C)c1cc(C(=O)N/N=C/C(Br)=C/c2ccccc2)[nH]n1`, 31.6 µM (active). With `COc1ccccc1-c1nnc(Sc2nc([N+](=O)[O-])nn2C)o1` the figure was 11.2 µM (active). For the molecule `Cc1ccccc1CN1CCN(C(=O)c2ccc(S(=O)(=O)NCc3ccco3)cc2)CC1`, the Potency result was “inactive”. Turning to `O=C(NN=C(S)Nc1ccccc1)c1ccc(O)cc1`, the Potency entry is “inactive”. As to `Cc1nnsc1C(=O)NNC(=O)Nc1ccccc1`, the Potency result was “inactive”.

`Cc1ccccc1C(=O)NNc1ncnc2c1cnn2C`: the Potency entry is “inactive”. With `O=C(NCCc1ccccc1)C(=O)NCC1OCCN1S(=O)(=O)c1ccc(Br)cc1` (stereo not drawn) the entry was “inactive”. With `Cc1ccc(C2(c3ccc(C)cc3)CC2C(=O)Nc2ccc([N+](=O)[O-])cc2O)cc1` (stereo not drawn) the figure was 20 µM (active); with `Cc1nc(Sc2ccc(Cl)cc2)c(C#N)c(C)c1[N+](=O)[O-]`, “inactive”; with `CCn1c(SCC(=O)Nc2cccc(C)c2)nc2nc3c(cc2c1=O)COC(C)(C)C3`, “inactive”. In the case of `O=C(Nc1ccc(Cl)cc1)/C(=C/c1cccc(O)c1)c1nc2ccccc2s1`, the Potency was 12.6 µM (active).

On to `NS(=O)(=O)c1ccc(NCc2cnc3ccccc3c2)cc1`, for which the Potency result was “inactive”. With `Cc1cc(C)nc(SC2CC(=O)N(c3ccc(C)c(C)c3)C2=O)n1` (stereo not drawn) the entry was “inactive”; with `CCOC(=O)c1cc2c(=O)n3ccccc3nc2n(C(C)C)/c1=N/C(=O)c1c(-c2ccccc2Cl)noc1C`, “inactive”.

With `Cc1[nH]c2ccccc2c1C(O)CN1CCC2(CC1)OCCO2` (stereo not drawn), the Potency result is “inactive”. With `Cc1cccc(-c2ccc3[nH]c4c(c3c2)CCN2C[C@@H]([C@H](C)O)[C@@H](N(C)C(=O)Nc3ccc(F)cc3)C[C@@H]42)c1` the figure was 25.1 µM (active); with `CN(C)Cc1c(O)ccc2c3c(c(=O)oc12)CCCCC3`, “inactive”; with `CCc1ccc2nc3nc(C)cc(C)c3c(N)c2c1`, “inactive”.

Consider `O=C(CN1C(=O)/C(=C\c2ccccc2Cl)Oc2ccccc21)NCc1cccnc1`, for which the Potency entry is “inactive”.

For `CCCc1nnc(NC(=O)c2nc(S(=O)(=O)Cc3cccc(C)c3)ncc2Cl)s1`, the Potency is 35.5 µM (active). With `CCOCCCNc1nc2nc3ccc(C)cn3c(=O)c2cc1C(=O)NCC1CCCO1` (stereo not drawn) the entry was “inactive”. Take `Cc1cnc2c(c1)C(=O)c1ccccc1-2`: the Potency entry is “inactive”. With `CCCCN(C)CC(O)Cn1cc(/C=C/C(=O)c2ccc(C)cc2)c2ccccc21` (stereo not drawn) the entry was “inactive”; with `CCOc1ccc2nc(N3CCCN(C(=O)Nc4ccccc4C)CC3)c(C#N)cc2c1`, “inactive”; with `Cc1nnc(NC(=O)CSc2nnc(-c3ccco3)n2C(C)C)s1`, “inactive”. With `O=C1c2cccnc2C(=O)N1Cc1ccc(F)cc1S(=O)(=O)NCc1ccco1` the entry was “inactive”.

Consider `c1ccc(C2=NN(c3ccccc3)CC2)cc1`, for which the Potency result is “inactive”. With `CC(=O)Nc1ccc(S(=O)(=O)Nc2nc3nc(-c4ccccc4)cc(-c4ccccc4)n3n2)cc1` the entry was “inactive”; with `Cc1cc(NC(=S)NC(=O)c2ccccc2)ccc1-c1cc2ccccc2oc1=O`, 17.8 µM (active); with `O=C(COc1ccc(Br)cc1)NNC(=O)c1ccc(-n2cncn2)c([N+](=O)[O-])c1`, “inactive”. On to `CCOC(=O)c1cnc2c(C)cc(Cl)cc2c1N1CCN(C)CC1`, for which the Potency entry was “inactive”. For `O=C1OCc2ccc(NS(=O)(=O)c3ccc(C(F)(F)F)cc3)cc21`, the Potency result was “inactive”.

Turning to `CC(C)CC(NS(=O)(=O)OCC(Cl)(Cl)Cl)c1ccccc1` (stereo not drawn), the Potency was 35.5 µM (active). On to `COc1ccc(CN2COc3ccc4c(C)cc(=O)oc4c3C2)cc1`, for which the Potency result was “inactive”. With `O=C(OCc1nc2ccccc2s1)c1ccccc1O` the entry was “inactive”; with `COc1ccc(CCn2c(C)cc(C(=O)CCl)c2C)cc1OC`, 39.8 µM (active).

`Cc1ccc(-n2nc(C)c(NC(=O)CCl)c2C)cc1C`: the Potency was 35.5 µM (active). With `Cc1cccc2c(SCC(N)=O)nc(-c3ccccc3)nc12` the entry was “inactive”. With `O=C(Nc1ccc(N2CCN(C(=O)c3ccco3)CC2)c(Cl)c1)c1cc2ccccc2o1` the figure was 22.4 µM (active); with `O=c1c2ccccc2nc(/C=C/c2c[nH]c3ccccc23)n1CCO`, “inactive”; with `C=CCC(Nc1ccccc1)C12C=CC(O1)C(C(=O)OC)=C2C(=O)OC` (stereo not drawn), 39.8 µM (active). With `O=C(Cc1cccs1)Nc1ccc(F)c(S(=O)(=O)N2CCOCC2)c1` the entry was “inactive”. Regarding `CCN(CC)c1cc(C)c(C#N)c2nc3ccccc3n12`, the Potency entry is “inactive”.

Regarding `O=C1OCCN1C(=O)[C@H]1[C@H](c2ccc(Cl)cc2)C(c2ccc(F)cc2)=NN1c1ccc(Br)cc1`, the Potency entry was “inactive”.

Turning to `CC1=C/C(=N\OS(=O)(=O)c2ccccc2)C=CC1=O`, the Potency was 31.6 µM (active). With `CCc1c(C)c2ccc(O)c(CN3CCCC3)c2oc1=O` the entry was “inactive”. With `c1ccc(C2=NN(c3ccccc3)C(c3ccco3)C2)cc1` (stereo not drawn) the entry was “inactive”; with `CC1CCN(c2nc(CN3CCCCC3)nc3scc(-c4ccccc4)c23)CC1`, 22.4 µM (active); with `CC(C)(C)OC(=O)N1CCCN(C(=O)Nc2cccc(Cl)c2)CC1`, “inactive”. With `N#Cc1cc([N+](=O)[O-])c(-n2nnc3ccccc32)c([N+](=O)[O-])c1` the figure was 22.4 µM (active). `COc1ccc(-c2csc(-c3cccs3)n2)cc1OC`: the Potency result is “inactive”. With `Cc1cc(=O)n2c(n1)SCOC2` the entry was “inactive”. With `COc1cccc(-c2[nH]c(C(=O)NCC3CCCO3)cc3c4ccccc4nc2-3)c1` (stereo not drawn) the figure was 17.8 µM (active); with `N#C/C(=C\c1c(Oc2ccccc2Cl)nc2ccccn2c1=O)C(=O)NC1CCS(=O)(=O)C1` (stereo not drawn), “inactive”.

As to `Cc1ccc(C(=O)OCC(=O)NCc2ccco2)cc1C`, the Potency result is “inactive”. With `COc1ccc(-c2cc(C(F)(F)F)nc(S(=O)(=O)CCCC(=O)Nc3cccc(O)c3)n2)cc1OC` the figure was 15 µM (active); with `CN1Cc2c(N3CCOCC3)nc3sc(C(=O)c4ccc(Br)cc4)c(N)c3c2CC1(C)C`, “inactive”; with `O/N=C/c1cc2ccccc2n1Cc1ccccc1F`, “inactive”. With `O=C1OCCN1C(=O)[C@H]1[C@H](c2ccccc2)C(c2ccccc2)=NN1c1ccc(Br)cc1`, the Potency result was “inactive”. With `Cc1cc(C)c2c(N)c3ccccc3nc2n1` the entry was “inactive”; with `O=C(CSc1nc(-c2ccccc2)[nH]c1-c1ccccc1)Nc1ccc2c(c1)OCCO2`, 39.8 µM (active); with `COc1cccc(-c2ccc3c(N)c(C(=O)Nc4ccccc4C)sc3n2)c1`, “inactive”. With `O=c1ccc2ccc(O)cc2o1` the entry was “inactive”; with `CC(C)CCN1C(=O)C2(OCCCO2)c2cc(Cl)ccc21`, “inactive”. Turning to `COc1cccc(N2C(=O)C3CCCN3C2=S)c1` (stereo not drawn), the Potency entry was “inactive”. Take `N#Cc1c(N)n(-c2cccc(Cl)c2)c2nc3ccccc3nc12`: the Potency entry was “inactive”. With `O=C(O)c1ccc(N2N=C(c3ccccc3)CC2c2ccccc2)cc1` (stereo not drawn) the entry was “inactive”; with `CC1CN(Cc2cc(=O)oc3cc(O)c(Cl)cc23)CC(C)O1` (stereo not drawn), “inactive”. With `Cc1[nH]n(-c2ccccc2)c(=O)c1N=Nc1nccs1` the figure was 39.8 µM (active).

Consider `COC(=O)C1=CN(Cc2cccs2)C=C(C(=O)OC)C1c1cccc(O)c1`, for which the Potency entry is “inactive”. As to `CCC(=C(c1ccc(OC)cc1)c1ccc(OC)cc1)c1cn(CC(O)CN(CCO)CCO)c2ccccc12` (stereo not drawn), the Potency is 39.8 µM (active).
